Measured values as given in PubChem BioAssay (Tox21).
Calls of active or inactive are those of the source. The call rests on the fitted dose curve; in most records, active means well fitted curve in the direction sought with a large enough effect in the repeat runs; inconclusive means weak or mixed curves; inactive means flat fitted curve, though single readings scatter.

assay: qHTS assay to test for compound auto fluorescence at 460 nm (blue) in HEK293 cells (AID 720678); settings: blue autofluorescence 405/460 nm; series mostly up to 91.3 µM; fluorescence, % of triamterene: at the top concentration
Excerpt: National Center for Advancing Translational Sciences [NCATS]
NIH Chemical Genomics Center [NCGC]
U.S. Environmental Protection Agency [EPA]
National Institutes of Environmental Health Sciences [NIEHS]
National Toxicology Program [NTP]
U.S. Food and Drug Administration [FDA]
Compound auto fluorescence often interferes with screening of the compound library against various biological targets and signaling pathways. Some of these compounds may have fluorophoric properties. Such properties may interfere with the assay outputs resulting in false positives and/or negatives. To decrease such complications and ensure the compound activities are relevant in terms of biological response, the Tox21 10K compound library was screened for auto fluorescence.
From the fluorophores used as reporter signals in our screening assays, the auto fluorescence equivalencies of compounds against three fluorophores have been evaluated: Triamterene, Fluorescein and Rose Bengal sodium for blue, green and red fluorescence, respectively. The fluorescence intensities were measured using Excitation/Emission wavelengths at 405/460nm, 485/535nm and 540/590nm for blue, green and red labels, respectively. This assay includes the blue fluorescence data.
Tox21 Assay Protocol Summary:
2,000 HEK293 cells in 5 uL of culture medium containing 10% dialyzed FBS per well were dispensed into black wall/clear bottom 1536-well plates using a Multidrop Combi Dispenser (Thermo Scientific). The assay plates were incubated for 4-5 hr at 37C to allow cell attachment to the well bottom, followed by the transfer of 23 nL compound or DMSO vehicle by a pintool work station (Kalypsys, San Diego, CA). After the assay plates were incubated overnight at 37C and 5% CO2, fluorescence intensities in the assay plates were measured by an Envision (PerkinElmer, Shelton, CT) plate reader using three labels for measuring blue, green and red fluorescence at […] 460, 535 and 590nm respectively.
On the % scale 0 is the no-effect control and ±100 the full control effect.

SMILES | fluorescence, % of triamterene
CCN(CC)C(=O)N1CCN(C)CC1 | -0.217% [at 18.6 µM] (inactive)
CCN(CC)CCOC(=O)C(c1ccccc1)c1ccccc1 | 0.079% [at 46 µM] (inactive)
O=C(Nc1ccc(C(=O)O)c(O)c1)c1ccccc1 | 0.0015% [at 46 µM] (inactive)
O=C(O)CCC(=O)c1ccc(-c2ccccc2)cc1 | -0.239% [at 18.6 µM] (inactive)
CS(=O)(=O)c1ccc([C@@H](C[C@H]2CCC(=O)C2)C(=O)Nc2cnccn2)cc1Cl | 0.119% (inactive)
COC(OC)OC | 0.0245% (inactive)
CCN(CC)CCNC(=O)c1cc(Cl)c(N)cc1OC | -0.104% [at 46 µM] (inactive)
O=C(O)CCCc1c[nH]c2ccccc12 | -0.0963% (inactive)
CCCCCCCC(=O)OCCCCCC | 0.0193% (inactive)
COc1ccc(N)c([N+](=O)[O-])c1 | 0.139% (inactive)
CCOC(=O)c1ccc(NC(=O)CN2CCCCC2)cc1 | -0.15% [at 46 µM] (inactive)
O=C(CCS)OCC(COC(=O)CCS)(COC(=O)CCS)COC(=O)CCS | 0.0124% (inactive)
CC(C)OC(=O)c1ccccc1C(=O)OC(C)C | 0.641% (inactive)
CC1CCC(C(C)CS)CC1S (stereo not given) | 0.105% (inactive)
Nc1ccc(F)cc1 | 0.104% [at 95.7 µM] (inactive)
CCC(Cl)CC(Cl)C(Cl)C(Cl)C(Cl)C(C)Cl (stereo not given) | 0.1% [at 13.4 µM] (inactive)
CCCCCCCC/C=C\CCCCCCCC(=O)OCCO | 0.167% [at 95.7 µM] (inactive)
O=C(O)CN1C(=O)c2cccc3cccc(c23)C1=O | 0.0852% [at 46 µM] (inactive)
Cc1cc([N+](=O)[O-])ccc1N | -0.0214% (inactive)
C1=CCC2CC=CC2C1 (stereo not given) | -0.157% (inactive)

SMILES | fluorescence, % of triamterene
CC(C)(C)C1(CCc2ccc(Cl)cc2)CO1 (stereo not given) | 0.0351% (inactive)
CC(O)Cn1cnc2c1c(=O)n(C)c(=O)n2C (stereo not given) | -0.0145% [at 18.6 µM] (inactive)
NC(=O)CCCCC(N)=O | -0.0321% (inactive)
CC(C)c1ccc(C(=O)N=C(N)N)cc1S(C)(=O)=O | -0.129% (inactive)
Cc1ccc2c(c1[N+](=O)[O-])C(=O)c1ccccc1C2=O | -0.234% [at 46 µM] (inactive)
O=C1OC[C@H](Cc2cccc(O)c2)[C@H]1Cc1cccc(O)c1 | 0.0388% [at 46 µM] (inactive)
O=C(O)c1ccc(O)cc1O | -0.0622% (inactive)
NC(=O)c1ccccc1[N+](=O)[O-] | 1.74% [at 95.7 µM] (inactive)
CC(=O)OCC(C)C | -0.0804% (inactive)
Cc1cccc2sc(N)nc12 | -0.232% [at 95.7 µM] (inactive)
CCSC(=O)N(CC)CC | -0.0178% (inactive)
CCN(CC)c1cccc(O)c1 | 2.12% [at 95.7 µM] (inactive)
CCC(=O)OCc1ccc(OC)cc1 | -0.0285% (inactive)
CCOC(=O)C(C)O (stereo not given) | -0.167% [at 95.7 µM] (inactive)
Cc1ccc2nc(N)[nH]c(=O)c2c1Sc1ccncc1 | 0.141% [at 46 µM] (inactive)
CC(C)C1CCC(C(=O)N[C@H](Cc2ccccc2)C(=O)O)CC1 (stereo not given in full) | 0.373% [at 46 µM] (inactive)
O=C(C(=O)c1ccco1)c1ccco1 | 1.08% (inactive)
CNc1c2c(nn1C)CCCC2 | -0.0415% [at 46 µM] (inactive)
CCCCCCCCCCCSCC(=O)O | 0.0101% (inactive)
CSSc1ccoc1C | -0.0094% (inactive)
